The values that follow come from PubChem BioAssay (Tox21).

Test [1] is described as follows: qHTS assay to test for compound auto fluorescence at 535 nm (green) in HEK293 cells (AID 720680).
The nature of test [2]: qHTS assay to test for compound auto fluorescence at 460 nm (blue) in HEK293 cell free culture (AID 720681). The method, boiled down: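 Blue fluorescence (Ex 405/Em 460 nm, triamterene-equivalent) was read immediately after pin transfer of compound or DMSO into medium (DMEM, 10% FBS) without cells.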
A short description of test [3]: qHTS assay to test for compound auto fluorescence at 535 nm (green) in HEK293 cell free culture (AID 720682). The method, boiled down:
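Using fluorescein as calibrant, autofluorescence was quantified at 485/535 nm in cell-free DMEM containing 10% FBS after pintool addition of compound or vehicle.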

Test [4] can be described thus: qHTS assay to test for compound auto fluorescence at 590 nm (red) in HEK293 cell free culture (AID 720683). The method, boiled down: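 Red-channel autofluorescence of compounds in culture medium (DMEM, 10% FBS), no cells, measured at 540/590 nm. Rose Bengal sodium is the reference fluorophore for equivalence.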
Test [5] in a line: qHTS assay to test for compound auto fluorescence at 590 nm (red) in HepG2 cell free culture (AID 720684). The method, boiled down:
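Cell-free; medium MEM + 10% FBS; compound or DMSO added by pintool; read Ex 540/Em 590 nm; Rose Bengal sodium as red reference fluorophore.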

A short description of test [6]: qHTS assay to test for compound auto fluorescence at 460 nm (blue) in HepG2 cell free culture (AID 720685). A digest of the protocol: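 Cell-free plates of MEM plus 10% FBS received 23 nL compound or DMSO vehicle; blue-channel (405/460 nm) intensity scored against triamterene as reference fluorophore.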
A short description of test [7]: qHTS assay to test for compound auto fluorescence at 535 nm (green) in HepG2 cell free culture (AID 720686).
Test [8] in a line: qHTS assay to test for compound auto fluorescence at 460 nm (blue) in HepG2 cells (AID 720687). The method, boiled down: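 Blue-channel autofluorescence (Ex/Em 405/460 nm, triamterene-equivalent) was measured after 1 hr compound exposure at 37 C, 5% CO2. Cells were HepG2, plated overnight at 37 C in MEM plus 10% FBS.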
For test [9], the target named is Glucocorticoid receptor (Homo sapiens) (UniProt P04150). The experiment in a line: qHTS assay to identify small molecule agonists of the glucocorticoid receptor (GR) signaling pathway (AID 720691; active = well fitted activation curve with a large enough effect in the signal ratio in the repeat runs, not every such curve was filed as active; the % refers to the signal ratio). A digest of the protocol:
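Compounds in DMSO, alongside positive controls, were added to GR-bla HeLa reporter cells and incubated 18 h at 37 C; GRE-driven beta-lactamase was detected by fluorescence after 2 h with FRET substrate at room temperature.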

Test [10] shares this target. The experiment in a line: qHTS assay to identify small molecule antagonists of the glucocorticoid receptor (GR) signaling pathway (AID 720692; active = well fitted inhibition curve with a large enough effect in the signal ratio in the repeat runs, not every such curve was filed as active; the % refers to the signal ratio). A digest of the protocol:
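In a 1536-well cell format, compounds were added 4 h after seeding GR-bla HeLa cells, together with dexamethasone at 5 nM final; reporter activity was measured by FRET-substrate fluorescence following 18 h at 37 C.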

Test [11] can be described thus: qHTS assay to identify small molecule antagonists of the glucocorticoid receptor (GR) signaling pathway - cell viability counter screen (AID 720693). Note: nearly all actives have a fitted effect of over 55% in size.
Test [12] in a line: qHTS assay for identifying genotoxic compounds that show differential cytotoxicity against isogenic chicken DT40 cell lines with known DNA damage response pathways - wild type cell line (AID 743012). Note: nearly all actives have a fitted effect of over 60% in size. Note: potency is the fitted concentration of half-maximal effect. A digest of the protocol:
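Viability of DNA repair-proficient chicken DT40 cells was assessed by CellTiter-Glo luminescence following 40 h compound exposure at 37 C/5% CO2.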

Test [13] can be described thus: qHTS assay for identifying genotoxic compounds that show differential cytotoxicity against isogenic chicken DT40 cell lines with known DNA damage response pathways - Rad54/Ku70 mutant cell line (AID 743015). Note: nearly all actives have a fitted effect of over 60% in size. Note: potency is the fitted concentration of half-maximal effect.
A short description of test [14]: qHTS assay to identify small molecule antagonists of the androgen receptor (AR) signaling pathway - cell viability counter screen (AID 743033; note: nearly all actives have a fitted effect of over 45% in size).
Test [15] is described as follows: qHTS assay to identify small molecule antagonists of the androgen receptor (AR) signaling pathway using the MDA cell line - cell viability counter screen (AID 743041; note: nearly all actives have a fitted effect of over 45% in size). The method, boiled down: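 Viability read by CellTiter-Fluor fluorescence in the same wells as the antagonist screen, added after 15.5 h of a 16 h, 37C exposure. Human breast carcinoma MDA-kb2 AR-luc cells, compounds co-dosed with agonist R1881.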

The nature of test [16]: qHTS assay for identifying genotoxic compounds that show differential cytotoxicity against isogenic chicken DT40 cell lines with known DNA damage response pathways - Rev3 mutant cell line (AID 743014). Note: nearly all actives have a fitted effect of over 55% in size. Note: potency is the fitted concentration of half-maximal effect.
Test [17] deals with Androgen receptor (Homo sapiens) (UniProt P10275). The test can be described thus: qHTS assay to identify small molecule antagonists of the androgen receptor (AR) signaling pathway (AID 743035; active = well fitted inhibition curve with a large enough effect in the signal ratio in the repeat runs, not every such curve was filed as active; the % refers to the signal ratio). A digest of the protocol:
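Reporter HEK293 cells were exposed to compounds and R1881 overnight (16 h, 37C); beta-lactamase activity was then quantified by FRET fluorescence.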

For test [18] the target is unchanged. The experiment in a line: qHTS assay to identify small molecule agonists of the androgen receptor (AR) signaling pathway (AID 743036; active = well fitted activation curve with a large enough effect in the signal ratio in the repeat runs, with a control signal flat, not every such curve was filed as active; the % refers to the signal ratio). The method, boiled down:
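In this Tox21 qHTS, 2,000 HEK293 AR-bla cells per well were incubated with compounds for 16 h at 37C and 5% CO2. Fluorescence intensity was recorded 2 h after adding LiveBLAzer B/G FRET substrate at room temperature.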

Test [19] has the same target. The test can be described thus: qHTS assay to identify small molecule agonists of the androgen receptor (AR) signaling pathway using the MDA cell line (AID 743040; note: nearly all actives have a fitted effect of over 20% in size). A digest of the protocol:
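Luciferase agonist assay: 16 h compound exposure at 37C without CO2 in MDA-kb2 AR-luc cells, whose MMTV promoter responds to both AR and GR. Luminescence measured after 30 min room-temperature incubation with ONE-Glo.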

Test [20] shares this target. The experiment in a line: qHTS assay to identify small molecule antagonists of the androgen receptor (AR) signaling pathway using the MDA cell line (AID 743042; note: nearly all actives have a fitted effect of over 55% in size). The method, boiled down:
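Antagonist mode: compounds plus R1881 agonist added to MDA-kb2 AR-luc cells, incubated 16 h at 37C. Luciferase reporter luminescence quantified, with multiplexed CellTiter-Fluor readout for cell viability.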

“And” between values parts separate entries of the source, which are not always exact repeats. Equal entries are not always repeated. Records with an inconclusive call do not appear. The source holds several records for some structures; these can differ, active in one and inactive in another. The source made the active and inactive calls. Unless noted, calls come from the whole dose curve; as a rule, active = well fitted curve in the direction sought with a large enough effect in the repeat runs; inconclusive = weak or mixed curves; inactive = no such curve, though single readings can be large; an effect the other way counts as inactive or inconclusive.
% is set by controls: 0 for no effect and ±100 for the full control effect.

Glucocorticoid receptor (Homo sapiens), sequence (P04150 whole entry, looked up): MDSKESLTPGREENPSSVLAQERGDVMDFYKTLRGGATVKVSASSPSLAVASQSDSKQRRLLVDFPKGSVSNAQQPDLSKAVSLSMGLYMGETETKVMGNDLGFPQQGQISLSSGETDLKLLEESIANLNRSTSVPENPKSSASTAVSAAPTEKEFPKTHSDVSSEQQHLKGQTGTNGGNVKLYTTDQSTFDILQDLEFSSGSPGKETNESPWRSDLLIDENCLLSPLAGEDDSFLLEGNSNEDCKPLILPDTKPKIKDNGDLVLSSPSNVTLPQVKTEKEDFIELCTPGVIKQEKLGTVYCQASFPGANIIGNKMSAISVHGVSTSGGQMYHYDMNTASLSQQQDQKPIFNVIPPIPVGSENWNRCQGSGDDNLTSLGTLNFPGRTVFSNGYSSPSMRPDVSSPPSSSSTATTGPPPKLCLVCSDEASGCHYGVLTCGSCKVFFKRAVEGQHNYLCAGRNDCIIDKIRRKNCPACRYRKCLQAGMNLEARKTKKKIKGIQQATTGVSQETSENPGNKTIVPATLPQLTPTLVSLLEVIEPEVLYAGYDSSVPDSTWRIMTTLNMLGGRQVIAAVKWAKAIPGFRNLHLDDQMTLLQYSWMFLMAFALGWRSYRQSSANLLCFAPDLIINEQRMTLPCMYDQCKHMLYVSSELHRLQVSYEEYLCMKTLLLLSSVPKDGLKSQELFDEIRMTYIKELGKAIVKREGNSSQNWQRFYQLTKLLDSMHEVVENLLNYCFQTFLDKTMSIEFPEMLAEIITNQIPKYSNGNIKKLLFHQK
Androgen receptor (Homo sapiens), sequence (P10275 whole entry, looked up): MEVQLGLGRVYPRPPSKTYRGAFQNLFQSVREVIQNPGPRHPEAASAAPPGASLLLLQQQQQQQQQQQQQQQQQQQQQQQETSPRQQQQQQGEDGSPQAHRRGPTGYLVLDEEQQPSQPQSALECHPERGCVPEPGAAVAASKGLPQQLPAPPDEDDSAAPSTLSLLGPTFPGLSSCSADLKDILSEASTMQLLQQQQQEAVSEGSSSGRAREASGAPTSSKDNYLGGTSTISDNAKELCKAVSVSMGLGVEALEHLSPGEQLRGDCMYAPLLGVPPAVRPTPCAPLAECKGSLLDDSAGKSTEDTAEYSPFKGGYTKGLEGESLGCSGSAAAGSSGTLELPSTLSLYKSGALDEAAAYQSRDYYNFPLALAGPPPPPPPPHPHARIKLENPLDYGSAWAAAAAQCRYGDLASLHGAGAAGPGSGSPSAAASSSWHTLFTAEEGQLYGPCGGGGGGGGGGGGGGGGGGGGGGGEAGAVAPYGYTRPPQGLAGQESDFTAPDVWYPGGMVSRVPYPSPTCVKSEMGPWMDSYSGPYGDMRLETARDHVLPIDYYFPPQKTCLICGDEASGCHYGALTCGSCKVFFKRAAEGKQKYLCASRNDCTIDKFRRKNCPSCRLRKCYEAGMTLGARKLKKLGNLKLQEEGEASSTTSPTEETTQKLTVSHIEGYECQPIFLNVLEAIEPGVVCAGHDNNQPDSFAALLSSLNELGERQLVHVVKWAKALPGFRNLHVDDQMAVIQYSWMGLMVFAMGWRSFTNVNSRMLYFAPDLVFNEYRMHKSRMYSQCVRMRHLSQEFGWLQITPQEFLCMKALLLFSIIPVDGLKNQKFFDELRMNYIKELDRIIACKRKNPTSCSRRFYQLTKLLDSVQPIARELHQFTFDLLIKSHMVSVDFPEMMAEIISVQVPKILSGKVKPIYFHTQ

Consider `CCC1NC(=O)c2cc(S(N)(=O)=O)c(Cl)cc2N1` (stereo unspecified), for which the fluorescence, % of fluorescein in test [1] is -0.0959% [at 18.6 µM] (inactive). The fluorescence, % of fluorescent control in test [2] was -0.0955% [at 18.6 µM] (inactive); in test [4], -0.121% [at 18.6 µM] (inactive); in test [6] it was -0.0342% [at 18.6 µM] (inactive); in test [8], -0.0496% [at 18.6 µM] (inactive). In addition, the activity change in test [3] was -0.178% [at 18.6 µM] (inactive). The fluorescence, % of Rose Bengal in [5] was -0.427% [at 18.6 µM] (inactive). Besides, the fluorescence, % of fluorescein control in test [7] is 0.0837% [at 18.6 µM] (inactive). For the same compound, the Potency result in test [9], in test [10], in test [11], in test [12], in test [13] and in test [14] was “inactive” in each case. Besides, the Potency result in [15] was “inactive”.
For `O=C(O)CCc1nc(-c2ccccc2)c(-c2ccccc2)o1`, the call in test [1], in test [3], in test [4], in test [5] and in [7] was inactive. For the same compound, the Potency entry in [2], in [6], in test [8], in [9], in test [10] and in test [11] was “inactive” throughout. Further, the Potency entry in test [12], in [16], in [13], in [14] and in [15] was “inactive” in each case.
`CCCCCCCCCI`: the compound was called inactive in test [1], in test [3], in test [4], in test [5] and in test [7]. The Potency entry in test [2], in [6], in test [8], in test [9], in [10] and in test [12] was “inactive” throughout. For the same compound, the Potency result in test [16], in test [13], in [14] and in [15] was “inactive” throughout.
In the case of `O=C(O)c1cccc(-c2noc(-c3ccccc3F)n2)c1`, the result in test [1], in test [3], in test [4], in test [5] and in test [7] was inactive. For the same compound, the Potency result in [2], in [6], in [8], in [9], in test [10] and in test [11] was “inactive” in each case. The Potency entry in [12], in [16], in test [13], in test [14] and in test [15] was “inactive” in each case.
For the compound `Cc1cc(C)cc(N)c1`, the compound was classed as inactive in test [1], in [3], in test [4], in [5], in test [7] and in test [18]. Moreover, in [19], the call was inactive. The Potency result in test [2], in test [6], in [8], in test [9], in test [10] and in test [11] was “inactive” each time. For the same compound, the Potency result in [12], in test [16], in test [13], in test [14], in test [17] and in test [15] was “inactive” each time. The Potency result in test [20] was “inactive”.
On to `CCCCN1CCCC1C(=O)Nc1c(C)cc(C)cc1C` (stereo unspecified), for which the compound was called inactive in [1], in [3], in [4], in test [5] and in test [7]. Moreover, the Potency entry in test [2], in test [6], in test [8], in [9], in [10] and in test [14] was “inactive” in each case. In addition, the Potency result in test [15] was “inactive”. In addition, the Potency in [12] is 16.8 µM (active); in test [16] it was 23.7 µM (active); in test [13] it was 29.8 µM (active).
Take `CC(C)c1nc(CN(C)C(=O)N[C@H](C(=O)N[C@@H](Cc2ccccc2)C[C@H](O)[C@H](Cc2ccccc2)NC(=O)OCc2cncs2)C(C)C)cs1`: the result in test [1], in test [3], in [4], in [5] and in [7] was inactive. The Potency entry in test [2], in test [6], in test [8], in [9], in [11] and in test [16] was “inactive” each time. The Potency entry in test [14] and in test [15] was “inactive” in each case. Further, the Potency entry in test [12] was “inactive and 23.7 µM (active)”; in test [13] it was 23.7 µM (active).
Consider `Cc1ccc(OC(=O)c2ccccc2O)cc1`, for which the result in [1], in test [3], in test [4], in test [5] and in test [7] was inactive. Besides, the Potency result in test [2], in [6], in test [8], in [9], in test [12] and in test [16] was “inactive” in each case. The Potency result in test [13], in test [14] and in test [15] was “inactive” throughout.
